# For some assays here: Entries with a potency or affinity are not part of this list.
# Tests used:
# Set-up in all cases: scale not given: direction of the effect not stated beside the values
# [1] = biological target: Protein translocase subunit SecA (Escherichia coli (strain K12)) (UniProt P10408); assay: Assay to Identify E. coli SecA ATPase Inhibitors; assay type: functional; conditions: 30 µM
# [2] = biological target: T1, Ubiquitin-activating enzyme e1, putative (Leishmania donovani (strain BPK282A1)) (UniProt E9BSI1); assay: Leishmania donovani Ubiquitin Activating Enzyme (LdE1); assay type: functional; conditions: 30 µM
# T1 sequence (whole entry): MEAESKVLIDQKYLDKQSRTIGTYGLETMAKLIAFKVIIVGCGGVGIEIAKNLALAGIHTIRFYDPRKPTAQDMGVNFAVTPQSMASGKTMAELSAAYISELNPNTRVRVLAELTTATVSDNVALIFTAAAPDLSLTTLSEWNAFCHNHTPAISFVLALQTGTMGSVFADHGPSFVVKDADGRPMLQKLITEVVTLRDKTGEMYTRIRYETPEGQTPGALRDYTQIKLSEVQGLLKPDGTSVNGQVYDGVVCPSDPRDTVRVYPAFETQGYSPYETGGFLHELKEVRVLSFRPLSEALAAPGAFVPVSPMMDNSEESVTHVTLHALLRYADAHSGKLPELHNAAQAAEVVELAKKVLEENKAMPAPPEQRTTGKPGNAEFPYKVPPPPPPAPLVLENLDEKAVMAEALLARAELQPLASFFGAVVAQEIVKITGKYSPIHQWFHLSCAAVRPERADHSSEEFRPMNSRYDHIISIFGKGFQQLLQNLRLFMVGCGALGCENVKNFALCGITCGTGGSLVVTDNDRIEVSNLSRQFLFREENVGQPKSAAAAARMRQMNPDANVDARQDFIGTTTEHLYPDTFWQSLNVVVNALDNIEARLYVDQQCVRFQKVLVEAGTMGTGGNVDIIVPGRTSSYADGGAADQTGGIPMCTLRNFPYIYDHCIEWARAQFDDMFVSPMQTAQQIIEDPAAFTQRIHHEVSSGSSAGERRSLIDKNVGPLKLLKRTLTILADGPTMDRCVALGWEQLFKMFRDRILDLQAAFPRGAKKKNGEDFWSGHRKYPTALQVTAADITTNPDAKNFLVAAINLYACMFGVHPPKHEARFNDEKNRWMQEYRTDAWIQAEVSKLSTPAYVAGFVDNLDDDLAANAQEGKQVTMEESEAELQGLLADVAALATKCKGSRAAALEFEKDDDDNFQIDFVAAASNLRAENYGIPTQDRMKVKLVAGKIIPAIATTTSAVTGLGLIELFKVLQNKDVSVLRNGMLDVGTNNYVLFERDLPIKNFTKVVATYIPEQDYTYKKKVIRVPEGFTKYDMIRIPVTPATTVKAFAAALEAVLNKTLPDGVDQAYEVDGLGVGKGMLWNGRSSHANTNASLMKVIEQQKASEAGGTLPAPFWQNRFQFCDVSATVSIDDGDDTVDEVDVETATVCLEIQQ
# [3] = biological target: AMP-activated protein kinase, AMPK (Homo sapiens) (UniProt P54646+O43741+P54619+Q9UGJ0+Q9Y478+Q13131+Q9UGI9); assay: AMP-dependent Kinase enzyme assay. An in vitro enzyme assay that detects ADP turnover that is directly proportional to AMPK activity. This uses naive AMPK that is activated during the assay with MK-8722; assay type: functional; conditions: 30 µM
# [4] = biological target: Sialic acid-binding Ig-like lectin 9 (Homo sapiens) (UniProt Q9Y336); assay: Hs-Siglec9 ALPHAscreen SOP 20170721; conditions: 10 µM
# Chain of Sialic acid-binding Ig-like lectin 9 (Homo sapiens) (Q9Y336 whole entry): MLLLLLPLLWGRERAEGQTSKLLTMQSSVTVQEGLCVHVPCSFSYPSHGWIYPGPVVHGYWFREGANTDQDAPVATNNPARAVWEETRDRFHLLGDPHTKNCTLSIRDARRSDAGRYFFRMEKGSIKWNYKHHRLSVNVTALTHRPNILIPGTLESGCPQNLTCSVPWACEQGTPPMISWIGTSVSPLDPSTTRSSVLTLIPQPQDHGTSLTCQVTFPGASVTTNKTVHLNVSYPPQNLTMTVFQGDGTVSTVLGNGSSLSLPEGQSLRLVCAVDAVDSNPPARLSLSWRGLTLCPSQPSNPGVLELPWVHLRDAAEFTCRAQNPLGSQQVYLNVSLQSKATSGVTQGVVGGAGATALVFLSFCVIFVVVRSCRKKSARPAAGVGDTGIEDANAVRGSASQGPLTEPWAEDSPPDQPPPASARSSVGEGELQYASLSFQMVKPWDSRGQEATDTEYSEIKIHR
# Trypanosoma cruzi = assay: Trypanosoma cruzi phosphomannomutase and mannose-1-phosphate guanylyltransferase assay; assay type: functional; conditions: 10 µM
# [5] = biological target: T2, Arginase-2, mitochondrial (Homo sapiens) (UniProt P78540); assay: in vitro enzyme assay to detect the production of urea directly proportional to the activity of Arginase II; assay type: functional; conditions: 33.3 µM; also: in the data most compounds retested in dose-response had high values
# T2 sequence (whole entry): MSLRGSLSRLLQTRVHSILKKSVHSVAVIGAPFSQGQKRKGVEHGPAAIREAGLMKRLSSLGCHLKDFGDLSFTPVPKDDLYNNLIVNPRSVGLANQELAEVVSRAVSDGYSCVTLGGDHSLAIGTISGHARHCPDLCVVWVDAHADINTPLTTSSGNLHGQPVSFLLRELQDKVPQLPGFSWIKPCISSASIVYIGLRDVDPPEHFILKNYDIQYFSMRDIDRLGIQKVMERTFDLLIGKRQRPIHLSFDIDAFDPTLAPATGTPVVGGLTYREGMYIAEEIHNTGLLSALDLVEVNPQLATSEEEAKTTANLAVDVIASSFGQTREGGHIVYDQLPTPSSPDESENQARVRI
# [6] = biological target: T3, Proteasome subunit beta (Trypanosoma cruzi) (UniProt O96673); assay: Trypanosoma cruzi proteasome chymotrypsin-like activity (TcProtChymo) assay.; also: in the data most compounds retested in dose-response had high values; assay type: functional; conditions: 9.37 µM
# T3 sequence (whole entry): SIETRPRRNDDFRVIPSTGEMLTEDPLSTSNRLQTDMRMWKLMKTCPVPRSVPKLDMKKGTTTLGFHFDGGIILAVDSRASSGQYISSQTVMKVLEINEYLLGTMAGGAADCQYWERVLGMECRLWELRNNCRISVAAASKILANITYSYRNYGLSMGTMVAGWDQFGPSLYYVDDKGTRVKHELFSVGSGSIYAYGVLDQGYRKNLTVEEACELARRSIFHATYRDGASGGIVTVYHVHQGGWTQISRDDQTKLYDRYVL
# Homo sapiens = species: Homo sapiens; assay: To identify inhibition of the IFN signalling (Jak-Stat) pathway via expression of an eGFP reporter gene under the control of an IFN-stimulated response element (ISRE) containing MxA promoter.; assay type: functional; conditions: 30 µM
# [7] = biological target: T4, Tyrosyl-tRNA synthetase, putative (Trypanosoma cruzi (strain CL Brener)) (UniProt Q4DSP6); assay: Trypanosoma cruzi tyrosyl tRNA synthetase (TcYRS) _High Tyrosine SOP; assay type: functional; conditions: 30 µM; also: in the data most compounds retested in dose-response had high values
# T4 sequence (whole entry): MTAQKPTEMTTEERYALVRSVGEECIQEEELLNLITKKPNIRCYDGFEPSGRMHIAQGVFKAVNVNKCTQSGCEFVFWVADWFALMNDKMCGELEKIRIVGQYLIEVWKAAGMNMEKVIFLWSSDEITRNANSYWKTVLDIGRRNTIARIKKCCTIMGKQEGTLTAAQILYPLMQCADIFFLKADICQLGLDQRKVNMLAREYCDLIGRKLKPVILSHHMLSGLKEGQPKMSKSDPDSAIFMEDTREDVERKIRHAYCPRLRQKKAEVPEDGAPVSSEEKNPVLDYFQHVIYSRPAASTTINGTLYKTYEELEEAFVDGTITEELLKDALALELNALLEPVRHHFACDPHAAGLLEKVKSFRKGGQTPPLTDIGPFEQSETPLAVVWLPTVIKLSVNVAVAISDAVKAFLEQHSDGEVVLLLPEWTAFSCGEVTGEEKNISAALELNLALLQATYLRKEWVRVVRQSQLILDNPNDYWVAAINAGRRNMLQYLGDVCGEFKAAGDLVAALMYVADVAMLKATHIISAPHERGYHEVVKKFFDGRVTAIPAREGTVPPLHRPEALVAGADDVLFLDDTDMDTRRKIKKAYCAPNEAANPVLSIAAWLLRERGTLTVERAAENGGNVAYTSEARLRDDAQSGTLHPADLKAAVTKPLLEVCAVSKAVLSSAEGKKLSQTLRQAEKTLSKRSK
# [8] = biological target: T4, Tyrosyl-tRNA synthetase, putative (Trypanosoma cruzi (strain CL Brener)); assay: Trypanosoma cruzi tyrosyl tRNA synthetase (TcYRS) SOP; assay type: functional; conditions: 30 µM
# [9] = biological target: Chromo domain-containing protein 1 (Saccharomyces cerevisiae (strain ATCC 204508 / S288c) (Baker's yeast)) (UniProt P32657); assay: ScCHD-1 Enzyme Inhibition Assay; assay type: functional; conditions: 30 µM; also: in the data most compounds retested in dose-response had high values
# Chain of Chromo domain-containing protein 1 (Saccharomyces cerevisiae (strain ATCC 204508 / S288c) (Baker's yeast)) (P32657 whole entry, the tested form may be a part): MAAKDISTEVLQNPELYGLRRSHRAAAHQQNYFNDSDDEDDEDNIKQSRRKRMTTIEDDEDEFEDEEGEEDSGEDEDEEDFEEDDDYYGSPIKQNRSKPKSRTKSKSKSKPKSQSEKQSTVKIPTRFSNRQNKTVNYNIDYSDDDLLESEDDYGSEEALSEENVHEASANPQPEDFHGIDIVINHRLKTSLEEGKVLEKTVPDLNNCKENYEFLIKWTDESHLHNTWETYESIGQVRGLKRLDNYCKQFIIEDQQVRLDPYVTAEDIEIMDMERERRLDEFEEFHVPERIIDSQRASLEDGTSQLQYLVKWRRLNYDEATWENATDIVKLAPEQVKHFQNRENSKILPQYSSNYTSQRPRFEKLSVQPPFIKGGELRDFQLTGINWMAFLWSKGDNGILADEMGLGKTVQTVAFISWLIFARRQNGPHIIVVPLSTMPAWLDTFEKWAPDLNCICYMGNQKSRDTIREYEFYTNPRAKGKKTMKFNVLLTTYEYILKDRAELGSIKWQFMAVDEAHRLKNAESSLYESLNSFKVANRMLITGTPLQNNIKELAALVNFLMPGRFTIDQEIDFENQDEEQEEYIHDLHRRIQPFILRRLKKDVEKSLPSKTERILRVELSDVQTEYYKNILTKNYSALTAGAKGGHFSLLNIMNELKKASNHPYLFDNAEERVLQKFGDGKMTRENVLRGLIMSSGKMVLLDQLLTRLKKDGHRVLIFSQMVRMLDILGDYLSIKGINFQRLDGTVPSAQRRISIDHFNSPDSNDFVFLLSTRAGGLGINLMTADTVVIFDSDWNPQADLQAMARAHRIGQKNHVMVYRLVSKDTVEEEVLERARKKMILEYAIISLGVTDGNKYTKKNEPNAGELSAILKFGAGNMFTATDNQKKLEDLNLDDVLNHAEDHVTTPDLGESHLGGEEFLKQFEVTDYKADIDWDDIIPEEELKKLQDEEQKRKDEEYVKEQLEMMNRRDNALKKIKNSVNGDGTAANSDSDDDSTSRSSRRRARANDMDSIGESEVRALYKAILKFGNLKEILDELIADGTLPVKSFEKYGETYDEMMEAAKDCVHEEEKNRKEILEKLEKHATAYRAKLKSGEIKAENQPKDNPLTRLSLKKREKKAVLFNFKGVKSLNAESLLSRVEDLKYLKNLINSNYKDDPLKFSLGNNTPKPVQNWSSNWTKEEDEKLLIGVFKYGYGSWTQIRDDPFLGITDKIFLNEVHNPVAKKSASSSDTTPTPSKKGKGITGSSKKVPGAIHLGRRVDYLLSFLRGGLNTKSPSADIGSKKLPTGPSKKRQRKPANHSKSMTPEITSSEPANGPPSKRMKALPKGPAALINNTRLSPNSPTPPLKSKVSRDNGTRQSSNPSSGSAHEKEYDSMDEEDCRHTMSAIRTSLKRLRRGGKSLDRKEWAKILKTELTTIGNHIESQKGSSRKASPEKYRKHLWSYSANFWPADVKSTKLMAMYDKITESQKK
# Chain of Protein translocase subunit SecA (Escherichia coli (strain K12)) (P10408 whole entry): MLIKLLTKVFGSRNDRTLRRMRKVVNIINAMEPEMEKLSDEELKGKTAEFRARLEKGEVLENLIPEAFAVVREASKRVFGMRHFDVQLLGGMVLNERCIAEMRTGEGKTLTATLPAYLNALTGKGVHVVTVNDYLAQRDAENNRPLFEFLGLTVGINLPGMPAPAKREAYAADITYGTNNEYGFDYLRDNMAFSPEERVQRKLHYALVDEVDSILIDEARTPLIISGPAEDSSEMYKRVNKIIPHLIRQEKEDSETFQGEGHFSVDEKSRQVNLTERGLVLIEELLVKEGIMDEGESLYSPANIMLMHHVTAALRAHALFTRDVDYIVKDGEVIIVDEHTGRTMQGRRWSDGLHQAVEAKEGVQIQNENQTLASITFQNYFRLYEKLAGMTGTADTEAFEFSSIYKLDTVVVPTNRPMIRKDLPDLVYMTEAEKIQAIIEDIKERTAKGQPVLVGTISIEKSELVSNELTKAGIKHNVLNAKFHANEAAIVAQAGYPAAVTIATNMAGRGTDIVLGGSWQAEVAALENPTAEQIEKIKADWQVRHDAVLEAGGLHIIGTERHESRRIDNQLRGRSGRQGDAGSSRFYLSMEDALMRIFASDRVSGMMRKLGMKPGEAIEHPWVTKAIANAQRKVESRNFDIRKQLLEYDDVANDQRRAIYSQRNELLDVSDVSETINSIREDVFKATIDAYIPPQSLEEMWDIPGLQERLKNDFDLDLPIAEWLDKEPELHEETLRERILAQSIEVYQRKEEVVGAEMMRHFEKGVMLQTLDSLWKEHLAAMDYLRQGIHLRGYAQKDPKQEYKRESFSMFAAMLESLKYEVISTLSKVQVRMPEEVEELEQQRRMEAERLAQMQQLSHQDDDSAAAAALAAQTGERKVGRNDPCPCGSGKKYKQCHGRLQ
Compound,Percent Effect [1] [%],Percent Effect [2] [%],Percent Effect [3] [%],Percent Effect [4] [%],Percent Effect (Trypanosoma cruzi) [%],Percent Effect [5] [%],Percent Effect [6] [%],Percent Effect (Homo sapiens) [%],Percent Effect [7] [%],Percent Effect [8] [%],Percent Effect [9] [%]
CCC(C)NC(=O)NCCCn1nc2ccccn2c1=O (stereo unspecified),-2.08,13.5,-4.74,-3.56,7.08,-3.61,16.4,-114,1.48,18.5,-14.5
O=C(c1cccs1)N1CCC(O)(CN2CCc3ccccc3C2)C1 (stereo unspecified),-1.45,4.05,0.49,2.19,-4.74,5.34,11.7,7.61,2.15,3.9,-12.6
CCc1n[nH]c(C2CN(C(=O)c3cnc[nH]3)CCO2)n1 (stereo unspecified),-4.08,7.79,7.86,7.55,0.686,4.84,9.62,1.28,2.86,-11.8,-9.8
O=c1oc(-c2cccs2)nn1CC(O)c1ccc(F)cc1 (stereo unspecified),-3.82,0,-2.3,3.88,3.41,-1.04,13.9,18.7,6.01,18.5,-5.35
COc1cc(C(=O)NS(=O)(=O)c2cccc(C#N)c2)ccc1C,-1.35,-10.8,-1.79,1.78,7.15,-0.554,2.33,10.3,-5.94,-1.22,-2.42
O=C(CCN1CCCC1C1CCCCC1)N1CCc2sccc2C1 (stereo unspecified),-3.42,-48.6,11.2,-0.447,5.75,-5.21,-0.18,-25.7,14.3,11.1,10.3
CC1=N[C@@]2(CC[C@@H]3CN(Cc4ccccc4F)C[C@@H]32)C(=O)N1CC1CC1,-5,0,5.98,-2.03,-0.195,-2.5,2.96,11.1,4.95,3.66,1.49
CCN(C1CCS(=O)(=O)C1)S(=O)(=O)c1cccc2cc(C)cnc12 (stereo unspecified),-4.6,21.1,5.96,-4.93,-4.01,3.96,4.99,14.3,6.4,18.5,-6.57
CCc1cccc(OCC(=O)N2CCCC(n3cncn3)C2)c1 (stereo unspecified),-5.42,13.5,1.85,-1.09,-5.57,2,13,14.3,5.42,11.1,-4.63
Cc1cccc(C)c1OCCNC(=O)NC(C)c1nncn1C (stereo unspecified),-5.7,15.6,-1.02,-14.1,5,-2.32,25.8,18.1,8.57,23.5,-21.4
CCc1nnc2n1CCN(Cc1ccc3c(c1)OCCO3)C2,0.332,18.9,-5.31,-8.03,-3.06,1.29,7.9,28.3,2.97,13.4,-0.119
O=C(NC1CC1)N1CCc2ncnc(-c3ccncc3)c2CC1,5.45,10.7,17.6,1.38,-6.37,-55.4,12,4.1,2.08,25,-4.64
COCCC(=O)N1CCN(C)c2ncccc2C1,-4.6,2.6,1,7.83,-2.06,-1.38,3.83,2.13,5.38,6.17,2.1
CSCCCNC(=O)Nc1cccc(-c2nccn2C)c1,-3.41,6.94,-0.0628,2.76,-0.0972,1.32,16.8,10.7,1.05,2.56,-2.41
O=C(C1CCS(=O)(=O)C1)N1CCN(c2cnccn2)CC1 (stereo unspecified),-5.3,16.2,-5.15,-2.95,-7.52,0.185,6.46,14.3,5.94,15.8,-4.21
Cc1cnn(CC2CCCN2C(=O)CCc2nc3ccccc3[nH]2)c1 (stereo unspecified),-4.12,7.59,-2.81,11.1,4.82,0.38,-3.69,-14.8,1.48,8.86,-1.08

# From ChEMBL document CHEMBL3988442, “University of Dundee, Small-Polar-MMV Screening Library” (2021)
